Measured values: PubChem BioAssay (EPA / NIEHS)
Results filed as inconclusive are left out. Active and inactive are the calls of the source. How the source made its calls, unless noted: active means hit-call score of the fitted dose curve at least 0.9, where 1 is the maximum; inconclusive means response in the unintended direction; inactive means score below 0.9.

How the values were obtained:
[1] = target: Bile acid receptor (Homo sapiens) (UniProt Q96RI1); assay: ATG_FXR_TRANS: Attagene TRANS-FACTORIAL HepG2 Assay for Farnesoid X Receptor (FXR) (AID 2282979); conditions: HepG2 Attagene TRANS FXR-GAL4 reporter transcription;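 further: hits raise reporter mRNA above DMSO so AC50 marks FXR activation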
Method in brief: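 Transient transfection of HepG2 with multiplexed GAL4-UAS reporter units; exogenous FXR-GAL4 chimera. Dose 24 h → TriZol RNA → oligo(dT) RT → PCR, 6-FAM primer extension, HpaI cut → CE. Gain vs DMSO.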

[2] = target: Hepatocyte nuclear factor 4-alpha (Homo sapiens) (UniProt P41235); assay: ATG_HNF4a_TRANS: Attagene TRANS-FACTORIAL HepG2 Assay for human Hepatocyte Nuclear Factor 4 alpha (HNF4a) (AID 2282982); conditions: HepG2 HNF4a transactivation reporter, mRNA readout
Method in brief: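 Activity of an exogenous HNF4a–Gal4 fusion scored as induced GAL4-UAS reporter transcripts after 24 h chemical exposure of transfected human HepG2 cells. Read-out via RT-PCR with 6-FAM labelling and capillary electrophoresis; rise over DMSO baseline.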

[3] = ATG_M_32_TRANS: Attagene TRANS-FACTORIAL HepG2 Assay for M32 Transcription Factor (Internal Marker) (AID 2282984); conditions: HepG2 Attagene TRANS M32 internal marker reporter;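 further: transcript level of a background control reporter unit measured by RT-PCR and capillary electrophoresis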
Method in brief: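 Internal background reporter in transfected HepG2: after 24 h chemical exposure, RNA reverse-transcribed, reporter cDNA amplified, fluorescently labelled and HpaI-cut, then sized by capillary electrophoresis. Gain of signal fitted against DMSO control.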

[4] = target: Nuclear receptor subfamily 4 group A member 2 (Homo sapiens) (UniProt P43354); assay: ATG_NURR1_TRANS: Attagene TRANS-FACTORIAL HepG2 Assay for human Nuclear Receptor Related Protein 1 (NURR1) (AID 2282985); conditions: HepG2 Attagene TRANS reporter, mRNA readout
Method in brief: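 Reporter transcript induction, measured by RT-PCR with fluorescent labelling, HpaI digestion and capillary electrophoresis, after 24 hr dosing of human HepG2 cells transiently expressing an exogenous NR-Gal4 fusion with GAL4-UAS-driven reporters; DMSO as baseline.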

[5] = target: Transcriptional activator Myb (Homo sapiens) (UniProt P10242); assay: ATG_Myb_CIS: Attagene CIS-FACTORIAL HepG2 Assay for human Myeloblastosis (Myb) Proto-Oncogene Transcription Factor (AID 2282986; active means hit-call score of the fitted dose curve at least 0.9, where 1 is the maximum; inactive means score below 0.9); conditions: HepG2 Attagene CIS-FACTORIAL Myb reporter transcription; actives raise or lower the signal
Method in brief: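 Reporter mRNA is quantified by RT-PCR and capillary electrophoresis 24 h after dosing HepG2 cells transfected with cis-regulated reporter units, which track endogenous transcription factor activity. Gain and loss of signal are fitted versus DMSO baseline.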

[6] = target: Nuclear respiratory factor 1 (Homo sapiens) (UniProt Q16656); assay: ATG_NRF1_CIS: Attagene CIS-FACTORIAL HepG2 Assay for human Nuclear Respiratory Factor 1 (NRF1) Orphan Gene (AID 2282987; active means hit-call score of the fitted dose curve at least 0.9, where 1 is the maximum; inactive means score below 0.9); conditions: HepG2 NRF1 cis-element reporter, Attagene multiplex; actives raise or lower the signal
Method in brief: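 Endogenous NRF1-driven reporter transcription in transfected HepG2 cells after 24 h treatment. Readout: RT-PCR products, 6-FAM labelled and resolved by capillary electrophoresis; changes fitted both directions relative to DMSO.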

[7] = ATG_NFI_CIS: Attagene CIS-FACTORIAL HepG2 Assay for human Nuclear Factor I (NFI) (AID 2282989; active means hit-call score of the fitted dose curve at least 0.9, where 1 is the maximum; inactive means score below 0.9); conditions: HepG2 cis-regulatory reporter, NFI response element transcription; actives raise or lower the signal
Method in brief: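 Transfected HepG2 liver cells, exposed 24 h, supplied total RNA for oligo(dT) reverse transcription and reporter-specific PCR. Labelled, HpaI-cut fragments were sized by capillary electrophoresis; DMSO set the baseline for bidirectional fitting.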

[8] = ATG_M_06_TRANS: Attagene TRANS-FACTORIAL HepG2 Assay for M06 Transcription Factor (Internal Marker) (AID 2282983); conditions: HepG2 Attagene TRANS M06 internal marker reporter;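 further: reporter transcript level by RT-PCR then capillary electrophoresis fluorescence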
Method in brief: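 Background control endpoint: reporter mRNA from transiently transfected HepG2 after 24 h dosing, detected by RT-PCR with capillary electrophoresis fluorescence. Analysed for gain versus DMSO.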

[9] = target: Oxysterols receptor LXR-beta (Homo sapiens) (UniProt P55055); assay: ATG_LXRb_TRANS: Attagene TRANS-FACTORIAL HepG2 Assay for human Liver X Receptor beta (LXRb) (AID 2282981); conditions: HepG2 Attagene TRANS GAL4-LXRb reporter, mRNA
Method in brief: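 After 24 h chemical treatment of transfected HepG2 cells carrying exogenous NR-Gal4 chimeras, reporter mRNA was quantified by fluorescent RT-PCR and capillary electrophoresis; activity taken as increase over DMSO controls.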

[10] = target: Oxysterols receptor LXR-alpha (Homo sapiens) (UniProt Q13133); assay: ATG_LXRa_TRANS: Attagene TRANS-FACTORIAL HepG2 Assay for human Liver X Receptor alpha (LXRa) (AID 2282980); conditions: HepG2 Attagene TRANS reporter, LXRa transactivation
Method in brief: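 Transfect HepG2 with GAL4-UAS multiplex reporter constructs (TRANS format, chimeric receptor-GAL4); treat 24 h; extract RNA, reverse-transcribe, PCR-amplify, FAM-label, HpaI-digest; resolve fragments by capillary electrophoresis. Upward response vs DMSO.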

Measured: AC50

Nuclear receptor subfamily 4 group A member 2 (Homo sapiens), sequence (P43354 whole entry, looked up, the tested form may be a part): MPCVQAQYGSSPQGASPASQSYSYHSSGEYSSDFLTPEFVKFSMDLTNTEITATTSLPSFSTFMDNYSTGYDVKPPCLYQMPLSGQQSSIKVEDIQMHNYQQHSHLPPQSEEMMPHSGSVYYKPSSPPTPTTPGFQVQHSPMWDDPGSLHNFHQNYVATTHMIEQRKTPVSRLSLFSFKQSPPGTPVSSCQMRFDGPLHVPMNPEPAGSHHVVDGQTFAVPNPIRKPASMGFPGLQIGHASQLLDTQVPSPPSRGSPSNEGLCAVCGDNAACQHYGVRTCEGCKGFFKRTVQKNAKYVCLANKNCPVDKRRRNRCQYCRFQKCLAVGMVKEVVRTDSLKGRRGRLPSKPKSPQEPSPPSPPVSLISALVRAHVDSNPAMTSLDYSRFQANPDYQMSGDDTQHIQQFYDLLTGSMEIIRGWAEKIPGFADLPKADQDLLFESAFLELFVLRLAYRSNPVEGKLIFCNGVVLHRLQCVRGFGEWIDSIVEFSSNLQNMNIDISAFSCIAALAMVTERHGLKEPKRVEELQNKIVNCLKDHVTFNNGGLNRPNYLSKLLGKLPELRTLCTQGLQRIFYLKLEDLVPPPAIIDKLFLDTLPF
Bile acid receptor (Homo sapiens), sequence (Q96RI1 whole entry, looked up, the tested form may be a part): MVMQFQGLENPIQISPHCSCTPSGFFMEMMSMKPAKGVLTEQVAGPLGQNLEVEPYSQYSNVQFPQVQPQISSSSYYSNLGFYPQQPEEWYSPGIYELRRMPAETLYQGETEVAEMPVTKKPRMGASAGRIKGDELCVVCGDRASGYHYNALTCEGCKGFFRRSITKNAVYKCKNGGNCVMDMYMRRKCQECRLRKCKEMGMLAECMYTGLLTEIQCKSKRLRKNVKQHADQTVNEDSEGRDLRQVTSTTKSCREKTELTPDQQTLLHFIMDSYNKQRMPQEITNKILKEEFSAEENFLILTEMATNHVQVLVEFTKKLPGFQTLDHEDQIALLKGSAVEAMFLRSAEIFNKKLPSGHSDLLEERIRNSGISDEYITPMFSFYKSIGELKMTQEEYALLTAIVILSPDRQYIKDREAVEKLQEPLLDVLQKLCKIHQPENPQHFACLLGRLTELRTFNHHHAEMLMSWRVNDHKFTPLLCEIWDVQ
Oxysterols receptor LXR-beta (Homo sapiens), sequence (P55055 whole entry, looked up, the tested form may be a part): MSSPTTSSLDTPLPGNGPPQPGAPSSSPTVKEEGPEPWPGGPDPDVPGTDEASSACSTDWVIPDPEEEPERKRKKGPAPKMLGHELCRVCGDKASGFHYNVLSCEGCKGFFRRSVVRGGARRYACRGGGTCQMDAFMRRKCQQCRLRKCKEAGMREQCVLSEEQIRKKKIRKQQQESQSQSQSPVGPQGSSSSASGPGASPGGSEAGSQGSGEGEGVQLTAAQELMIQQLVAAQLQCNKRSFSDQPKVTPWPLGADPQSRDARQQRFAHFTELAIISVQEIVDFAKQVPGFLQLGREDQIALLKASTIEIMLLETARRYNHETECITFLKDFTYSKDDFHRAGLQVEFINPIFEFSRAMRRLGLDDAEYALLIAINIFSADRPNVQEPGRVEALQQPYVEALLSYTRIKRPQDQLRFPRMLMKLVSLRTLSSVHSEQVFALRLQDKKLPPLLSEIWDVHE
Transcriptional activator Myb (Homo sapiens), sequence (P10242 whole entry, looked up): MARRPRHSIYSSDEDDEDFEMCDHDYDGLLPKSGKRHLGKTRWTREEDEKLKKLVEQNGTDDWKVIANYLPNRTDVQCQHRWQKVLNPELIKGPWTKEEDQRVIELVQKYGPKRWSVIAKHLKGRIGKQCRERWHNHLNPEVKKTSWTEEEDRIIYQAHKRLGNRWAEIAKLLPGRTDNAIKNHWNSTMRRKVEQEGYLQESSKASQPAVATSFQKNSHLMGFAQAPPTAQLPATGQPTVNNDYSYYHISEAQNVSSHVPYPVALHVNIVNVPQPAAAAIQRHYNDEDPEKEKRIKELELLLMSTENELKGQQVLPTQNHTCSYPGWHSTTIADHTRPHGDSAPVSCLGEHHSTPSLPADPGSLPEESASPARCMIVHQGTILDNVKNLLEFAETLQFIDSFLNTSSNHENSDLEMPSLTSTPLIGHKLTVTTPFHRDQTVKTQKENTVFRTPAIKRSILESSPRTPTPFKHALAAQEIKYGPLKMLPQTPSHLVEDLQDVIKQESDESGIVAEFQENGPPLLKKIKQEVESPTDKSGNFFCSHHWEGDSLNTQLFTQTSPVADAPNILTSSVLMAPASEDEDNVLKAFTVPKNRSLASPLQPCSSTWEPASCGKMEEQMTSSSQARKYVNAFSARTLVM
Nuclear respiratory factor 1 (Homo sapiens), sequence (Q16656 whole entry, looked up): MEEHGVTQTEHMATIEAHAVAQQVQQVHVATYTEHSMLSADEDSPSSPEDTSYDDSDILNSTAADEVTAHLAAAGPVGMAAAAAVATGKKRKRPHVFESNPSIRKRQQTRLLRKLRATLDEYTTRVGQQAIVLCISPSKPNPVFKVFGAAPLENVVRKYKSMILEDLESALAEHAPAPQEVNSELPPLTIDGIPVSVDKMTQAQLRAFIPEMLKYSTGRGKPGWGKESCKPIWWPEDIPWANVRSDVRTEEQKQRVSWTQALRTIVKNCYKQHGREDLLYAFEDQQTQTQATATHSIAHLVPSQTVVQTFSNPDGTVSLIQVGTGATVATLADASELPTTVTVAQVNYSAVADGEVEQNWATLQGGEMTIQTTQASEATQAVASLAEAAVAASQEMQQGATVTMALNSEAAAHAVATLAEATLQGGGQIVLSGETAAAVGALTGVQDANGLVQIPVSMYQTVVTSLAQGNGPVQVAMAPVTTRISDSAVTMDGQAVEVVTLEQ
Oxysterols receptor LXR-alpha (Homo sapiens), sequence (Q13133 whole entry, looked up, the tested form may be a part): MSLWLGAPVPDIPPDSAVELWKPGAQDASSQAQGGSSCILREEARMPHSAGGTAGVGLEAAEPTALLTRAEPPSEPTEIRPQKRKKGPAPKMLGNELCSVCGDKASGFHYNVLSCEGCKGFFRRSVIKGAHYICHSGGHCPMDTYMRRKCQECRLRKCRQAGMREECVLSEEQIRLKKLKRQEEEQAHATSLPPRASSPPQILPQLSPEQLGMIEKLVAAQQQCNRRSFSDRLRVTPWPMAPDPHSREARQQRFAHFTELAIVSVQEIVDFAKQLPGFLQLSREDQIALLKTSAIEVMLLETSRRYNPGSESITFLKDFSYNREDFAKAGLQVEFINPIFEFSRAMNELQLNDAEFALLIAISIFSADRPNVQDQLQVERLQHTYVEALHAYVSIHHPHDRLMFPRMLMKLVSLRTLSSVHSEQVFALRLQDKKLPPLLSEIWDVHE
Hepatocyte nuclear factor 4-alpha (Homo sapiens), sequence (P41235 whole entry, looked up, the tested form may be a part): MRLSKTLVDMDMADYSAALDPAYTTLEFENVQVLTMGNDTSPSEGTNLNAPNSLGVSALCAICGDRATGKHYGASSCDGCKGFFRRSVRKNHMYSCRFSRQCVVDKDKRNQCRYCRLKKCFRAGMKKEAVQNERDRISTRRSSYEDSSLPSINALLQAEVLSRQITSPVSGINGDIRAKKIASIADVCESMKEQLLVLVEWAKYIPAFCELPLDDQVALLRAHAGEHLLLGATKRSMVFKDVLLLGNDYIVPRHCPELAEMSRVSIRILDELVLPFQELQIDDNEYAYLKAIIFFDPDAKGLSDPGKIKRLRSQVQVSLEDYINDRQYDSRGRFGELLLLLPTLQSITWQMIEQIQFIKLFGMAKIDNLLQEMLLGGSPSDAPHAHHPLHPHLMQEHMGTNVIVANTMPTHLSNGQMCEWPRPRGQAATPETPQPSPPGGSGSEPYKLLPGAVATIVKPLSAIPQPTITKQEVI

CC(C)(C)CC(C)(C)c1ccc(OCCOCC[N+](C)(C)Cc2ccccc2)cc1
not listed: [8] | [9] | [10]
inactive: all other assays above

CC(=O)O[C@@H]1C[C@@H]2CC[C@@]1(C)C2(C)C
inactive: [1] | [2] | [3] | [5] | [6]

COc1cc(Cl)c(OC)cc1N
inactive: [1] | [2] | [8] | [5] | [6] | [7]

C1=CC2C3C=CC(C3)C2C1 (stereo not drawn)
not listed: [2] | [3] | [10]
inactive: all other assays above

CCCCN(CCCC)C(=O)N(CCCC)CCCC
active: [1] 15.6 µM | [4] 42.9 µM | [6] 40.2 µM
inactive: [8] | [3] | [5]

COc1ccccc1[N+](=O)[O-]
inactive: [1] | [9] | [8] | [6] | [7]

CC1CCC(C(C)C)C(O)C1 (stereo not drawn)
not listed: [2] | [3] | [10]
inactive: all other assays above

CCOC(=O)CCc1ccccc1
not listed: [2] | [8] | [10]
inactive: all other assays above

Cc1ncc[nH]1
not listed: [4] | [9] | [10]
inactive: all other assays above

CCCOCCO
inactive: [1] | [8] | [3] | [4] | [6] | [7]

O=C1c2ccccc2C(=O)c2c(O)ccc(O)c21
not listed: [7] | [9] | [10]
inactive: all other assays above

Cc1cc(C)nc(NS(=O)(=O)c2ccc(N)cc2)n1
not listed: [2] | [9] | [10]
inactive: all other assays above

CN(C)C(=S)SC(=S)N(C)C
not listed: [8] | [9] | [10]
inactive: all other assays above

OCC#CCO
not listed: [2] | [9] | [10]
inactive: all other assays above

O=C(CS)OCCOC(=O)CS
inactive: [1] | [2] | [8] | [5] | [6]
active: [4] 52.4 µM

COc1cc(CCC(C)=O)ccc1O
not listed: [2] | [8] | [10]
inactive: all other assays above

CC(=O)CC(=O)Nc1ccc(C)cc1C
not listed: [4] | [9] | [10]
inactive: all other assays above

CCCCCC(=O)CC
inactive: [1] | [2] | [8] | [5] | [6] | [7]

C=C1CC[C@H](O)C/C1=C/C=C1\CCC[C@]2(C)[C@@H]([C@H](C)/C=C/[C@H](C)C(C)C)CC[C@@H]12
inactive: [1] | [8] | [3] | [5] | [6]

CCNCCO
not listed: [3] | [9] | [10]
inactive: all other assays above

CCC(=O)OCCOc1ccccc1
not listed: [1] | [2]
inactive: all other assays above

CC1=C(Br)C(=O)C(Br)=C/C1=C(/c1ccccc1S(=O)(=O)O)c1cc(Br)c(O)c(Br)c1C
inactive: [1] | [8] | [4] | [5] | [6] | [7]

CC(=O)c1c(C)c([N+](=O)[O-])c(C(C)(C)C)c([N+](=O)[O-])c1C
inactive: [1] | [8] | [6] | [7]
active: [4] 10.2 µM

CCCCCCC(C)(C)S
not listed: [1] | [2] | [7]
inactive: all other assays above

CC(C)C(OC(=O)c1ccccc1)C(C)(C)COC(=O)c1ccccc1 (stereo not drawn)
active: [1] 20 µM
inactive: [4] | [6] | [7]

O=C1CCCC=CCCCCCCCCCC1
inactive: [1] | [8] | [5] | [6]
active: [4] 26.5 µM

O=C(Nc1ccc2c(O)c(N=Nc3ccc(N=Nc4ccc(S(=O)(=O)O)cc4)cc3)c(S(=O)(=O)O)cc2c1)c1ccccc1
not listed: [1] | [2]
inactive: all other assays above

CCCCCCCCc1ccc(S(=O)(=O)O)cc1
active: [5] 166 µM | [6] 146 µM | [7] 185 µM
inactive: [1] | [3] | [4]

O=CN1CCOCC1
not listed: [1] | [4] | [7]
inactive: all other assays above

NCCNc1cccc2ccccc12
active: [7] 178 µM
not listed: [1]
inactive: all other assays above

CCCCCc1ccco1
inactive: [1] | [3] | [4] | [6]
